Bioassay records: PubChem BioAssay, National Center for Advancing Translational Sciences (NCATS)
A selection: hits, their analogues and other compounds. The true share with any hit is near 6.2%.
Luc counter = counter-screen: inhibitors of Kinase-Glo firefly luciferase; Kinase-Glo luciferase, ATP luminescence, 8 min; hit rate 0.28% among 200,000; Potency, µM (top dose mostly 38.3 µM), inactives show top-dose activity change, negative = inhibition, usual class: inhibitors; also: nearly all actives have a fitted effect of over 60% in size
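Recombinant Kinase-Glo luciferase, 10 uM ATP (linear range), luciferin; imidazole pH 7.2 / KCl / MgCl2 / Tween / BSA buffer; 8 min RT; luminescence.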
VP16 counter = inhibits Gal4-VP16 luciferase reporter, ROR gamma counter-screen | hit rate 3.5% among 310,000 | AID 2546 | Drosophila S2 Gal4-VP16 UAS-luciferase, luminescence, 20 h | Potency, µM (doses to about 53.6 µM), without a hit: at the top dose activity, negative = inhibition, hits mostly inhibitors;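 also: Gal4-VP16 expression switched on by copper sulfate through the metallothionein promoter; nearly all actives have a fitted effect of over 50% in size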
RORg inh = blocks mouse ROR gamma transcriptional activity; P51450; Drosophila S2 Gal4-RORgamma UAS-luciferase reporter, 20 h; Potency, µM (series often up to 53.6 µM), inactives show at the top dose activity change, negative = inhibition, most hits filed as inhibitors; hit rate 5.4% among 310,000; AID 2551; also: nearly all actives have a fitted effect of over 60% in size
Target sequence (P51450 whole entry, looked up, the tested form may be a part): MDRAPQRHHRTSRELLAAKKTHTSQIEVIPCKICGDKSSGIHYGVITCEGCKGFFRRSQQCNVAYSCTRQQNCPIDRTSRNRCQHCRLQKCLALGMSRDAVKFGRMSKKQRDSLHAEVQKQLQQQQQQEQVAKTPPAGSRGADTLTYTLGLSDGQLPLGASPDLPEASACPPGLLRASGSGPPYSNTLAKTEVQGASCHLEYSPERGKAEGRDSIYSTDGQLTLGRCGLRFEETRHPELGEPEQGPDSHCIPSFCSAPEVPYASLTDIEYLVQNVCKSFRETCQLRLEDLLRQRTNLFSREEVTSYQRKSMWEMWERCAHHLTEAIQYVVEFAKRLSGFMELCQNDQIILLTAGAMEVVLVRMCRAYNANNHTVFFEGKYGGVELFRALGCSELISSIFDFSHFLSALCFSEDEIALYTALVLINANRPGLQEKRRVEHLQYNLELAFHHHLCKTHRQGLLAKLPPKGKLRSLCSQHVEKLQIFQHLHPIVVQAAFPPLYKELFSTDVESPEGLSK
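In this cell-based reporter format, copper sulfate (700 uM final) drives Gal4–ROR gamma fusion expression from a metallothionein promoter in Drosophila Schneider cells; compounds preincubated 1 hr, reporter read after 20 hr at ambient temperature.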
Starred values were filed as active, the others as inactive; ? = inconclusive; nt = no result shown; [ ] = another dose, or the depositor's remark. Calls follow the shape of the dose curve; as a rule, active = well fitted curve in the direction sought with a large enough effect; inconclusive = small, poorly fitted or top-dose-only effect, or another doubt; inactive = no such curve, though single readings can be large; an effect the other way counts as inactive or inconclusive. % is scaled to controls: 0 for no effect and ±100 for the full control effect; potency is read from the fitted curve at half-maximal effect.

SMILES	Luc counter	VP16 counter	RORg inh
Cc1cc(CCCCCCCCc2cc(C)cc(=O)o2)oc(=O)c1	2%	?	36%
Oc1c(Br)cc2oc3c(c2c1CNCc1ccccc1)CCCC3	3%	?	?
CCOc1ccc(C(C)NC(=S)NCc2ccc(Cl)cc2)cc1 (configuration not stated)	1%	13µM*	0.79µM*
CCOc1ccc(CN2CCNC(=O)C2CC(=O)NCc2ccccn2)cc1 (configuration not stated)	nt	-7%	11µM*
Cc1ccc(-c2noc(-c3ccoc3C)n2)cc1	-19%	-6%[10 µM]	5%
Cc1nn(C(C)C(=O)NNC(=S)Nc2ccc(F)cc2)c(C)c1[N+](=O)[O-] (configuration not stated)	3%	-13%	?
CCC(C)c1ccc(NC(=O)CC(C)=O)cc1 (configuration not stated)	-3%	?	?
Cc1c(-c2cccc(Cl)c2)nc2ccccc2c1C(=O)OC/C(O)=C(\C#N)c1nc2ccccc2[nH]1	-3%	3%	-29%
CCN1CCCc2cc(CN(CCN3CCOCC3)C(=S)Nc3cc(F)cc(F)c3)ccc21	1%	1%[10 µM]	7.1µM*
O=C(C1CCN(S(=O)(=O)c2ccccc2)CC1)N1CCOCC1	17%	-5%	12%
CC(C)(C)OC(=O)N1CCC(C(=O)NCC2CCCO2)CC1 (configuration not stated)	nt	-13%	-3%
O=C(Nc1ccc2ccccc2n1)c1ccc(Cl)cc1	nt	-5%	-43%
Fc1cccc(-n2cc(-c3ccccc3)c3c(=S)nc[nH]c32)c1	nt	0.63µM*	2.5µM*
COc1ccc(CCN(C)C(=O)c2cc(-c3ccccc3)nc3ccccc23)cc1OC	nt	8%	?
CCCCC[C@]12Cc3cc(OC)c(OC)cc3C(O1)c1c(cc(C)n(-c3ccccc3)c1=O)O2	nt	-1%[10 µM]	4%[10 µM]
NC(=S)NNC(=O)c1ccccc1Cl	nt	-10%	?
O=C(NCc1nnc(SCc2ccc(F)cc2)n1-c1ccccc1)C12CC3CC(CC(C3)C1)C2	2%	?	-3%
CC(C)C[C@H](NC(=O)[C@H](Cc1ccccc1)NC(=O)[C@H](Cc1ccccc1)NC(=O)[C@@H](N)CO)C(=O)N[C@@H](CCCN=C(N)N)C(=O)N[C@@H](CC(N)=O)C(=O)O	nt	2%	11%
Cc1ccc(-c2ccccc2NC(=O)C2C3C=CC(C3)C2C(=O)O)o1 (configuration not stated)	-1%	4.5µM*	4.5µM*
Cc1ccc(S(=O)(=O)c2nc(S(C)(=O)=O)sc2NCC2CCCO2)cc1 (configuration not stated)	2%	-4%	3%
O=C(Nc1ccccc1N1CCOCC1)c1cccs1	-2%	-12%	39%
CCCc1ccc(Oc2cc(NN3CCCCC3)c([N+](=O)[O-])cc2[N+](=O)[O-])cc1	nt	-7%	37%
NNC(=O)c1ccc(CN2CCCCC2)o1	1%	6%	-15%
COc1ccc(-c2nnc(SCC(=O)Nc3cc(S(=O)(=O)N4CCCCC4)ccc3Cl)n2N)cc1	0%	-17%	?
Cc1cnc(CN2CCCC(C(=O)c3ccc4c5c(cccc35)CC4)C2)[nH]1 (configuration not stated)	1%	-26%	11µM*
SMILES	Luc counter	VP16 counter	RORg inh
CCNc1nc2c(c(=O)[nH]c(=O)n2C)n1CCCc1ccccc1	nt	7%	3%
CCCCOC1(c2ccccc2)NC(=S)NN=C1c1ccccc1 (configuration not stated)	-4%	?	10µM*
O=C(NC(=S)N1CCCCC1c1cccnc1)c1ccc(Br)cc1 (configuration not stated)	nt	1.3µM*	0.5µM*
CCCCc1ccc(NC(=S)N2CCN(c3ncccn3)CC2)cc1	1%	?	4.5µM*
Cc1cc2ncn(/N=C/c3ccc(-c4ccccc4)o3)c2cc1C	-3%	20µM*	11µM*
CCN(CC)c1nc2ccccc2[nH]1	-3%	0%	0%
COC(=O)CNC(=S)NC(=O)c1ccc(C(C)(C)C)cc1	-2%	-22%[10 µM]	6.3µM*
COc1ccc(CCNC(=O)c2nnn(CC(=O)Nc3ccc(C)cc3C)c2N)cc1OC	nt	-15%	-29%
CCOC(=O)CSc1nnc(Cn2nnc3ccccc32)n1-c1ccc(F)cc1	nt	1%	6%
COc1ccc(-c2n[nH]c(=S)n2-c2ccc(C)cc2)cc1OC	nt	?	16µM*
CCOC(=O)c1c(N)nn(C(=O)C(C)C)c1-c1ccccc1	4%	-19%	8%
CNC(=O)c1ccc(CNC(=O)OCc2ccccc2)cc1	1%	4%	18%
COc1ccc2cc1Oc1ccc(cc1)CC1c3c(cc(OC)c4c3Oc3cc5c(cc3O4)CCNC5C2)CCN1C (configuration not stated)	nt	7.1µM*	4.5µM*
C(=C\c1nccc2c1[nH]c1ccccc12)/c1ccccc1	nt	4µM*	1.6µM*
Cc1cccc(NC(=S)NNC(=O)c2cccc([N+](=O)[O-])c2)c1	nt	-13%	-32%
CC(=O)c1cccc(NC(=S)NCCc2ccc(F)cc2)c1	2%	-14%	?
C=CCN(CC=C)S(=O)(=O)c1ccc(NC(=S)NC(=O)c2ccc(-c3ccccc3)cc2)cc1	-3%	2.5µM*	1.4µM*
O=C(NC(=S)N1CCN(c2ccc(F)cc2)CC1)c1cccs1	1%	0.56µM*	45µM*
CC1(C)CC(=O)C2=C(C1)O[C@@]1(CCCCN3C(=O)c4ccccc4C3=O)Cc3cc(C#N)ccc3C2O1	nt	-11%[10 µM]	9%[10 µM]
Oc1ccc(-c2cccc(-c3ccc(O)cc3)n2)cc1	0%	1%	7%
O=C(Nc1nccs1)c1cccc2ccccc12	nt	-25%	?
CC(=O)N(Cc1nc2sc(C)c(C)c2c(=O)[nH]1)C1CCCC1	-2%	?	10µM*
CC(C)C(=O)NC(=S)Nc1nnn(C)n1	-1%	?	14µM*
CC(CCC#N)[N+](=O)[O-] (configuration not stated)	-3%	3%	2%
Cc1ccc(NCc2n[nH]c(=S)n2-c2ccccc2)cc1	1%	-5%	8.9µM*
SMILES	Luc counter	VP16 counter	RORg inh
CCCn1c(NC(=O)C2CCN(S(=O)(=O)c3cccs3)CC2)nc2ccccc21	-5%	4.5µM*	1.4µM*
COc1ccc(-c2nnc3ccc(SCC(=O)Nc4nc5ccccc5s4)nn23)cc1OC	1%	-1%	9%
C=C(C)C1Cc2c(C)nn(-c3ccccn3)c2C1 (configuration not stated)	-2%	?	13µM*
CN(CC(=O)Nc1ccc(N2CCOCC2)cc1)CC(=O)Nc1ccc(N2CCOCC2)cc1	nt	-14%	18%
CN(C)c1ncnc2ccc(-c3ccccc3C#N)cc12	-1%	8%	4%
NS(=O)(=O)c1ccc(CCNC(=O)c2ccc[nH]c2=S)cc1	nt	11µM*	?
CN(Cc1cccs1)C(=O)/C=C/c1ccccc1[N+](=O)[O-]	-3%	2%	42%
CC(C)n1cc(/C=N/Nc2ccc(C(=O)O)cc2)c2ccccc21	nt	0.32µM*	0.032µM*
Cc1ccsc1C(=O)OCC(=O)NC1CCS(=O)(=O)C1 (configuration not stated)	-4%	-12%	-2%
CC(=O)Oc1ccc2ccccc2c1C(NC(=O)Cc1ccccc1)c1ccc(Cl)cc1 (configuration not stated)	2%	?	?
COc1cc(O)c(/C=N/NC(=O)c2ccncc2)c(OC)c1[N+](=O)[O-]	0%	-3%	-33%
CCOc1ccccc1-c1c2cc(O)c(=O)cc-2oc2cc(O)c(O)cc12	-13%	18µM*	?
